Source: PubChem BioAssay AID1159580 (chemical genetic matrix, 2015)
About 2,000 (36%) of roughly 5,500 compounds were called active. Not shown: some 18% with an inconclusive outcome. No stated cut-off is given here; in the data, active means normalized growth mostly below about 0.91 (no sharp cut-off); inconclusive means no clear call, values can overlap the other calls; inactive means mostly above about 0.92. The list shows a part of the results.

Assay: chemical genetic growth profiling, strain panel (AID 1159580);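 further: tested at 20 µM; growth read once vehicle control cultures reached saturation at 30 °C; 1 = growth at the plate median or of vehicle wells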
Details: S. cerevisiae deletion strains, growth OD

Measured: normalized growth

O=C(/C=C/c1ccc(O)c(O)c1)OC(Cc1ccc(O)c(O)c1)C(=O)O (stereo not given)
inactive: locus YAL021C, strain ccr4, stronger effect = lower value 1.07 | locus YAL026C, strain drs2, stronger effect = lower value 1.03 | locus YAL030W, strain snc1, stronger effect = lower value 1.01 | locus YBL061C, strain skt5, stronger effect = lower value 1.05 | locus YBR009C, strain hhf1, stronger effect = lower value 1.01 | locus YBR023C, strain chs3, stronger effect = lower value 1.04 | locus YBR171W, strain sec66, stronger effect = lower value 1.01 | locus YBR231C, strain swc5, stronger effect = lower value 0.994 | locus YBR279W, strain paf1, stronger effect = lower value 1.02 | locus YCL011C, strain gbp2, stronger effect = lower value 1.02 | locus YCL016C, strain dcc1, stronger effect = lower value 1.05 | locus YCL061C, strain MRC1, stronger effect = lower value 1.03 | locus YCL069W, strain vba3, stronger effect = lower value 1.02 | locus YCR088W, strain abp1, stronger effect = lower value 1.02 | locus YDL005C, strain med2, stronger effect = lower value 1.01 | locus YDL040C, strain nat1, stronger effect = lower value 1.02 | locus YDR001C, strain nth1, stronger effect = lower value 1.02 | locus YDR069C, strain doa4, stronger effect = lower value 1.03 | locus YDR137W, strain rgp1, stronger effect = lower value 1.09 | locus YDR159W, strain sac3, stronger effect = lower value 0.922 | locus YDR195W, strain ref2 1.07 | locus YDR297W, strain sur2, stronger effect = lower value 1.02 | locus YDR334W, strain swr1, stronger effect = lower value 1.04 | locus YDR335W, strain msn5, stronger effect = lower value 1.03 | locus YDR392W, strain spt3, stronger effect = lower value 0.885 | locus YEL003W, strain gim4, stronger effect = lower value 0.999 | locus YEL037C, strain rad23, stronger effect = lower value 1.02 | locus YEL061C, strain CIN8 (second series), stronger effect = lower value 1.02 | locus YER015W, strain faa2, stronger effect = lower value 1.01 | locus YER016W, strain bim1, stronger effect = lower value 1.04 | locus YER111C, strain swi4, stronger effect = lower value 1.01 | locus YER155C, strain BEM2 (second series), stronger effect = lower value 0.997 | locus YFR010W, strain ubp6, stronger effect = lower value 0.997 | locus YGL167C, strain pmr1, stronger effect = lower value 1.01 | locus YGL173C, strain kem1, stronger effect = lower value 0.995 | locus YGL227W, strain vid30, stronger effect = lower value 1.02 | locus YGL240W, strain doc1, stronger effect = lower value 1.04 | locus YGL253W, strain hxk2, stronger effect = lower value 1.05 | locus YHR013C, strain ard1, stronger effect = lower value 0.999 | locus YHR027C, strain rpn1, stronger effect = lower value 1 | locus YHR030C, strain SLT2, stronger effect = lower value 0.982 | locus YHR079C, strain IRE1, stronger effect = lower value 0.989 | locus YHR142W, strain chs7, stronger effect = lower value 1.04 | locus YJL092W, strain hpr5, stronger effect = lower value 1.02 | locus YJL095W, strain BCK1 (second series), stronger effect = lower value 1.03 | locus YJL095W, strain BCK1, stronger effect = lower value 0.999 | locus YJL115W, strain asf1, stronger effect = lower value 1.02 | locus YJL129C, strain trk1, stronger effect = lower value 1.03 | locus YJL154C, strain vps35, stronger effect = lower value 1.02 | locus YJL164C, strain tpk1, stronger effect = lower value 0.99 | locus YJL166W, strain qcr8, stronger effect = lower value 1.03 | locus YJL187C, strain SWE1, stronger effect = lower value 1.03 | locus YJR066W, strain TOR1, stronger effect = lower value 0.912 | locus YKL160W, strain elf1, stronger effect = lower value 1.04 | locus YKR026C, strain gcn3, stronger effect = lower value 1.03 | locus YKR091W, strain srl3, stronger effect = lower value 1.01 | locus YLL001W, strain dnm1, stronger effect = lower value 1 | locus YLL026W, stronger effect = lower value 1.02 | locus YLL041C, strain sdh2, stronger effect = lower value 1.02 | locus YLR027C, strain aat2, stronger effect = lower value 1.04 | locus YLR113W, strain HOG1, stronger effect = lower value 0.979 | locus YLR221C, strain rsa3, stronger effect = lower value 0.989 | locus YLR258W, strain gsy2, stronger effect = lower value 1.01 | locus YLR262C, strain YPT6 (second series), stronger effect = lower value 1.05 | locus YLR320W, strain mms22, stronger effect = lower value 1 | locus YLR342W, strain FKS1, stronger effect = lower value 1.02 | locus YLR357W, strain rsc2, stronger effect = lower value 1.04 | locus YLR370C, strain arc18, stronger effect = lower value 1.03 | locus YLR384C, strain iki3, stronger effect = lower value 1 | locus YML120C, strain ndi1, stronger effect = lower value 0.994 | locus YMR058W, strain fet3, stronger effect = lower value 0.932 | locus YMR125W, strain sto1, stronger effect = lower value 1.02 | locus YMR129W, stronger effect = lower value 1.02 | locus YMR205C, strain PFK2, stronger effect = lower value 1.08 | locus YMR231W, strain pep5, stronger effect = lower value 1.01 | locus YNL071W, strain lat1, stronger effect = lower value 1.01 | locus YNL183C, strain NPR1, stronger effect = lower value 0.905 | locus YNL209W, strain ssb2, stronger effect = lower value 1 | locus YNL248C, strain rpa49, stronger effect = lower value 1.03 | locus YNL322C, strain KRE1 (second series), stronger effect = lower value 1.03 | locus YNR049C, strain mso1, stronger effect = lower value 1.02 | locus YOR001W, strain rrp6, stronger effect = lower value 0.965 | locus YOR070C, strain gyp1, stronger effect = lower value 1.01 | locus YOR080W, strain dia2, stronger effect = lower value 1.02 | locus YOR083W, strain WHI5, stronger effect = lower value 0.988 | locus YOR106W, strain vam3, stronger effect = lower value 1.05 | locus YOR231W, strain MKK1, stronger effect = lower value 1 | locus YOR265W, strain rbl2, stronger effect = lower value 1.01 | locus YOR270C, strain vph1, stronger effect = lower value 1.07 | locus YOR290C, strain snf2, stronger effect = lower value 1.04 | locus YPL051W, strain arl3, stronger effect = lower value 1.04 | locus YPL078C, strain atp4, stronger effect = lower value 1.06 | locus YPL106C, strain sse1, stronger effect = lower value 1.06 | locus YPL240C, strain hsp82, stronger effect = lower value 1.02 | locus YPL256C, strain CLN2, stronger effect = lower value 1
